Drawing on the supplement of paper PMC10981050, this text covers cell viability for 40 molecules.

The structures appear in SMILES notation. Counter-ions that a name gives are not always drawn.

For one experiment, the system named is MOLM14. Briefly: cell viability relative to vehicle control; higher = less cytotoxic. The following applies: 10 µM; SRSF2 genotype: SRSF2 wt/wt. Put shortly: (§1)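 Screening covered the Selleck bioactive, kinase and epigenetic probe libraries, less identity-inconsistent compounds, on CRISPR-edited mutant clones and isogenic wild-type clones of four leukaemia lines. Cells, at 2000 per well in 50 µL medium, received a single 10 µM acoustically dispensed dose. After 48 h the supernatant was removed and CellTiter-Glo luminescence was read. Viability was analysed in Genedata Screener as percent of the on-plate vehicle control.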
As for `CCOc1ccc(Cc2cc([C@@H]3O[C@H](SC)[C@@H](O)[C@H](O)[C@H]3O)ccc2Cl)cc1` [Sotagliflozin (LX4211)], the cell viability is 89.5%.

In the case of `c1cc(CN2CCCNCCNCCCNCC2)ccc1CN1CCCNCCNCCCNCC1` [Plerixafor], the cell viability was 94.7%.

In the case of `Nc1ncnc2c1ncn2C(C=O)OC(C=O)CO` (stereo unspecified) [Adenosine Dialdehyde (ADOX)], the cell viability came to 14.5%.

Turning to `COc1ccc(CNc2nc(N3CCC[C@H]3CO)ncc2C(=O)NCc2ncccn2)cc1Cl` [Avanafil], the cell viability was 104%.

Turning to `CC(C)=CC(O)C/C(C)=C/COc1c2ccoc2cc2oc(=O)ccc12` (stereo unspecified) [Notopterol], the cell viability came to 56.4%.

Take `Cc1nc(N(C)C(=O)Cc2ccc(-c3ccccn3)cc2)sc1S(N)(=O)=O` [Pritelivir (BAY 57-1293)]: the cell viability amounted to 103%.

For the molecule `C[C@@H](CN1CC(=O)NC(=O)C1)N1CC(=O)NC(=O)C1` [Dexrazoxane], the cell viability is 97.9%.

For the molecule `O=C(O)[C@H]1O[C@@H](Oc2cc3oc(-c4ccc(O)cc4)cc(=O)c3c(O)c2O)[C@H](O)[C@@H](O)[C@@H]1O` [Scutellarin], the cell viability stood at 105%.

As to `CC(C)=CCCC(C)(O)C1CCC2(C)C1C(O)CC1C3(C)CCC(O)C(C)(C)C3C(OC3OC(CO)C(O)C(O)C3OC3OC(C)C(O)C(O)C3O)CC12C` [(20S)Ginsenoside Rg2], the cell viability came to 104%.

As to `C=CC(=O)N[C@H]1CCOC[C@H]1Nc1ncc2cc(-c3c(Cl)c(OC)cc(OC)c3Cl)ccc2n1`, the cell viability was found to be 79.8%.

With `C=C[C@]1(C)C[C@@H](OC(=O)CSC(C)(C)CNC(=O)[C@H](N)C(C)C)[C@]2(C)[C@H](C)CC[C@]3(CCC(=O)[C@H]32)[C@@H](C)[C@@H]1O` [Valnemulin HCl], the cell viability was 80%.

A further experiment concerns OCI-AML2. Described as above. Conditions: 10 µM; SRSF2 genotype: P95H/wt. The essentials: as §1
`COc1ccc2c(c1)c(CC(=O)OCC(=O)O)c(C)n2C(=O)c1ccc(Cl)cc1` [Acemetacin (Emflex)]: the cell viability was determined as 108%.

For the molecule `CC(c1cc2ccccc2s1)N(O)C(N)=O` (stereo unspecified) [Zileuton], the cell viability was determined as 92.8%.

For the molecule `COc1ccc(C(=O)CC(=O)c2ccc(C(C)(C)C)cc2)cc1` [Avobenzone (Parsol 1789)], the cell viability came to 61.2%.

`CNC(=O)[C@H](Cc1ccccc1)NC(=O)[C@H](CC(C)C)[C@H](CSc1cccs1)C(=O)NO` [Batimastat (BB-94)]: the cell viability worked out at 115%.

`Nc1ncnc2c1c(-c1cccc(OCc3ccccc3)c1)cn2C1CC(CN2CCCC2)C1` (stereo unspecified): the cell viability was 35.1%.

Consider `C=C1C[C@@]23CC[C@H]4[C@@](C)(CCC[C@@]4(C)C(=O)O)[C@@H]2CC[C@@H]1C3` [Kaurenoic acid], for which the cell viability was found to be 104%.

As to `CC(C)[C@H](NC(=O)[C@H](CC(=O)O)NC(=O)[C@H](CCCCN)NC(=O)[C@@H](N)CCCN=C(N)N)C(=O)N[C@@H](Cc1ccc(O)cc1)C(=O)O` [Thymopentin], the cell viability is 77.9%.

For `C=CC(=O)Nc1cccc(Nc2nc(Nc3ccc(NC4CN(CCF)C4)cc3OC)ncc2C(F)(F)F)c1`, the cell viability was 12.3%.

In the case of `CC1(C)O[C@@H]2[C@@H](CO[C@@]3(COS(N)(=O)=O)OC(C)(C)O[C@@H]23)O1` [Topiramate], the cell viability is 104%.

Turning to `O=S(=O)(NCCSSCCNS(=O)(=O)c1cc(Cl)ccc1Cl)c1cc(Cl)ccc1Cl`, the cell viability was 51.9%.

In the case of `COC(=O)CCC(C)C1CCC2C3C(O)CC4CC(O)CCC4(C)C3CC(O)C12C` (stereo unspecified) [Methyl Cholate], the cell viability stood at 102%.

For the molecule `COc1ccc(C2=NC(c3ccc(Cl)cc3)C(c3ccc(Cl)cc3)N2C(=O)N2CCNC(=O)C2)c(OC(C)C)c1` (stereo unspecified) [Nutlin-3b], the cell viability came out at 84.5%.

Regarding `Clc1ncnc2nc[nH]c12` [6-Chloropurine], the cell viability was determined as 83.3%.

With `CCC1=C[C@@H]2CN(C1)Cc1c([nH]c3ccccc13)[C@@](C(=O)OC)(c1cc3c(cc1OC)N(C)[C@H]1[C@@](O)(C(=O)OC)[C@H](OC(C)=O)[C@]4(CC)C=CCN5CC[C@]31[C@@H]54)C2` [Vinorelbine Tartrate], the cell viability came to 1.63%.

`Cc1nccn1CC1CCc2c(c3ccccc3n2C)C1=O` (stereo unspecified) [Ondansetron hydrochloride (Zofran)]: the cell viability worked out at 95.5%.

For `CC(C)=CCCC(C)(O)C1CCC2(C)C1C(O)CC1C3(C)CCC(O)C(C)(C)C3CCC12C` [(20S)-Protopanaxadiol], the cell viability is 115%.

On to `C[C@@H]1O[C@@H](O[C@@H]2[C@@H](O)[C@H](OCCc3ccc(O)c(O)c3)O[C@H](CO)[C@H]2OC(=O)/C=C/c2ccc(O)c(O)c2)[C@H](O)[C@H](O)[C@H]1O` [Verbascoside], for which the cell viability turned out to be 92.7%.

`C=C1C[C@@]23CC[C@H]4[C@@](C)(CCC[C@@]4(C)C(=O)O)[C@@H]2CC[C@]1(O[C@@H]1O[C@@H](CO)[C@@H](O)[C@H](O)[C@@H]1O[C@@H]1O[C@@H](CO)[C@@H](O)[C@H](O)[C@@H]1O)C3` [Steviolbioside]: the cell viability worked out at 104%.

Turning to `CNc1ccc([N+](=O)[O-])c(Nc2ccc3[nH]ncc3c2)n1`, the cell viability was 18.9%.

Regarding `CN(C)/N=N/c1[nH]cnc1C(N)=O` [Dacarbazine (DTIC-Dome)], the cell viability stood at 107%.

As for `Cc1ccc(CN(CC(O)COc2cccc3[nH]ccc23)C(C)(C)C)cc1` (stereo unspecified), the cell viability amounted to 83.4%.

On to `CN1CCN(C2=Nc3cc(Cl)ccc3Nc3ccccc32)CC1` [Clozapine (Clozaril)], for which the cell viability was 100%.

Turning to `C[C@]1(O)C[C@@H](O)[C@@H]2C=CO[C@@H](O[C@@H]3O[C@H](CO)[C@@H](O)[C@H](O)[C@H]3O)[C@@H]21` [Leonuride], the cell viability was 102%.

Turning to `CCCCCCCCCC(C)O` (stereo unspecified) [2-Undecanol], the cell viability came to 110%.

Consider `CC(C)(C)n1nc(-c2ccc(Cl)cc2)c2c(N)ncnc21`, for which the cell viability was determined as 80%.

For `Cc1cc(O)c(-c2ccc([C@@H](C)CN(C)C)cc2)c2c1[nH]c(=O)c1sccc12`, the cell viability was found to be 0.39%.

Regarding `CC1(C)CC[C@]2(C(=O)O)CC[C@]3(C)C(=CC[C@@H]4[C@@]5(C)CC[C@H](O)C(C)(C)[C@@H]5CC[C@]43C)[C@@H]2C1` [Oleanolic Acid (Caryophyllin)], the cell viability turned out to be 66.8%.

In the case of `C[C@@H]1CC[C@@]2(OC1)O[C@H]1C[C@H]3[C@@H]4CC=C5C[C@@H](O[C@@H]6O[C@H](CO)[C@@H](O)[C@H](O)[C@H]6O)CC[C@]5(C)[C@H]4CC[C@]3(C)[C@H]1[C@@H]2C` [Trillin], the cell viability is 88.3%.

`CCCCCCOC(=O)c1cc(=O)c(O)c2c(O)c(O)c(OC)cc2c1`: the cell viability stood at 19.8%.

Turning to `CCOc1ccc(Cc2cc([C@@H]3O[C@H](SC)[C@@H](O)[C@H](O)[C@H]3O)ccc2Cl)cc1` [Sotagliflozin (LX4211)], the cell viability turned out to be 88.6%.

Take `c1cc(CN2CCCNCCNCCCNCC2)ccc1CN1CCCNCCNCCCNCC1` [Plerixafor]: the cell viability amounted to 103%.

With `Nc1ncnc2c1ncn2C(C=O)OC(C=O)CO` (stereo unspecified) [Adenosine Dialdehyde (ADOX)], the cell viability was determined as 40.4%.

For the molecule `COc1ccc(CNc2nc(N3CCC[C@H]3CO)ncc2C(=O)NCc2ncccn2)cc1Cl` [Avanafil], the cell viability was found to be 102%.

Turning to `CC(C)=CC(O)C/C(C)=C/COc1c2ccoc2cc2oc(=O)ccc12` (stereo unspecified) [Notopterol], the cell viability is 51.5%.

For `Cc1nc(N(C)C(=O)Cc2ccc(-c3ccccn3)cc2)sc1S(N)(=O)=O` [Pritelivir (BAY 57-1293)], the cell viability amounted to 98.5%.

For the molecule `C[C@@H](CN1CC(=O)NC(=O)C1)N1CC(=O)NC(=O)C1` [Dexrazoxane], the cell viability worked out at 96.8%.

Take `O=C(O)[C@H]1O[C@@H](Oc2cc3oc(-c4ccc(O)cc4)cc(=O)c3c(O)c2O)[C@H](O)[C@@H](O)[C@@H]1O` [Scutellarin]: the cell viability stood at 101%.

In the case of `CC(C)=CCCC(C)(O)C1CCC2(C)C1C(O)CC1C3(C)CCC(O)C(C)(C)C3C(OC3OC(CO)C(O)C(O)C3OC3OC(C)C(O)C(O)C3O)CC12C` [(20S)Ginsenoside Rg2], the cell viability came to 101%.

As for `C=CC(=O)N[C@H]1CCOC[C@H]1Nc1ncc2cc(-c3c(Cl)c(OC)cc(OC)c3Cl)ccc2n1`, the cell viability was found to be 66.8%.

`C=C[C@]1(C)C[C@@H](OC(=O)CSC(C)(C)CNC(=O)[C@H](N)C(C)C)[C@]2(C)[C@H](C)CC[C@]3(CCC(=O)[C@H]32)[C@@H](C)[C@@H]1O` [Valnemulin HCl]: the cell viability was 60.7%.

Broadly, the cell viability is a read-out of living cells in per cent, often relative to untreated cells.
